From PubChem BioAssay AID1159580 (chemical genetic matrix, 2015)
Hit rate of the full screen: of about 5,500 compounds, about 2,000 (36%) were called active. Another 18% or so got no clear call; they are omitted. Some of the results follow. Unmarked numbers belong to inactive results. No stated cut-off is given here; in the data, active means normalized growth mostly below about 0.91 (no sharp cut-off); inconclusive means no clear call, values can overlap the other calls; inactive means mostly above about 0.92.

Assay: chemical genetic growth profiling, strain panel (AID 1159580);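 further: tested at 20 µM; growth read once vehicle control cultures reached saturation at 30 °C; 1 = growth at the plate median or of vehicle wells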
Settings: S. cerevisiae deletion strains, growth OD

O=c1oc2cc(O)ccc2s1
normalized growth (locus YAL013W, strain DEP1, stronger effect = lower value): 0.999
normalized growth (locus YAL021C, strain ccr4, stronger effect = lower value): 1.06
normalized growth (locus YAL026C, strain drs2, stronger effect = lower value): 1
normalized growth (locus YAL030W, strain snc1, stronger effect = lower value): 0.995
normalized growth (locus YBL061C, strain skt5, stronger effect = lower value): 1.01
normalized growth (locus YBR009C, strain hhf1, stronger effect = lower value): 0.972
normalized growth (locus YBR021W, strain FUR4, stronger effect = lower value): 1.03
normalized growth (locus YBR023C, strain chs3, stronger effect = lower value): 1.01
normalized growth (locus YBR171W, strain sec66, stronger effect = lower value): 1.02
normalized growth (locus YBR229C, strain ROT2, stronger effect = lower value): 0.966
normalized growth (locus YBR231C, strain swc5, stronger effect = lower value): 0.965
normalized growth (locus YBR279W, strain paf1, stronger effect = lower value): 0.999
normalized growth (locus YCL011C, strain gbp2, stronger effect = lower value): 0.988
normalized growth (locus YCL016C, strain dcc1, stronger effect = lower value): 0.993
normalized growth (locus YCL029C, strain bik1, stronger effect = lower value): 0.899 (active)
normalized growth (locus YCL061C, strain MRC1, stronger effect = lower value): 0.997
normalized growth (locus YCL069W, strain vba3, stronger effect = lower value): 1.01
normalized growth (locus YCR088W, strain abp1, stronger effect = lower value): 1.01
normalized growth (locus YDL005C, strain med2, stronger effect = lower value): 1.04
normalized growth (locus YDL035C, strain GPR1, stronger effect = lower value): 0.945
normalized growth (locus YDL040C, strain nat1, stronger effect = lower value): 1
normalized growth (locus YDL074C, strain BRE1, stronger effect = lower value): 0.962
normalized growth (locus YDL101C, strain DUN1, stronger effect = lower value): 0.967
normalized growth (locus YDL134C, strain PPH21, stronger effect = lower value): 0.972
normalized growth (locus YDL185W, strain tfp1, stronger effect = lower value): 0.955
normalized growth (locus YDL192W, strain arf1, stronger effect = lower value): 0.954
normalized growth (locus YDR001C, strain nth1, stronger effect = lower value): 1.01
normalized growth (locus YDR069C, strain doa4, stronger effect = lower value): 0.998
normalized growth (locus YDR101C, strain arx1, stronger effect = lower value): 0.899 (active)
normalized growth (locus YDR137W, strain rgp1, stronger effect = lower value): 1.02
normalized growth (locus YDR150W, strain NUM1, stronger effect = lower value): 0.993
normalized growth (locus YDR159W, strain sac3, stronger effect = lower value): 0.941
normalized growth (locus YDR162C, strain NBP2, stronger effect = lower value): 0.968
normalized growth (locus YDR195W, strain ref2): 1.12
normalized growth (locus YDR297W, strain sur2, stronger effect = lower value): 1.01
normalized growth (locus YDR318W, strain mcm21, stronger effect = lower value): 0.911 (active)
normalized growth (locus YDR334W, strain swr1, stronger effect = lower value): 1.01
normalized growth (locus YDR335W, strain msn5, stronger effect = lower value): 0.99
normalized growth (locus YDR388W, stronger effect = lower value): 0.947
normalized growth (locus YDR392W, strain spt3, stronger effect = lower value): 0.953
normalized growth (locus YDR502C, strain sam2, stronger effect = lower value): 0.934
normalized growth (locus YEL003W, strain gim4, stronger effect = lower value): 0.999
normalized growth (locus YEL037C, strain rad23, stronger effect = lower value): 0.998
normalized growth (locus YEL061C, strain CIN8 (second series), stronger effect = lower value): 1.01
normalized growth (locus YEL061C, strain CIN8, stronger effect = lower value): 0.98
normalized growth (locus YER015W, strain faa2, stronger effect = lower value): 0.975
normalized growth (locus YER016W, strain bim1, stronger effect = lower value): 0.989
normalized growth (locus YER110C, stronger effect = lower value): 0.968
normalized growth (locus YER111C, strain swi4, stronger effect = lower value): 0.996
normalized growth (locus YER155C, strain BEM2 (second series), stronger effect = lower value): 0.988
normalized growth (locus YER155C, strain BEM2, stronger effect = lower value): 0.973
normalized growth (locus YER167W, strain BCK2, stronger effect = lower value): 0.965
normalized growth (locus YFR010W, strain ubp6, stronger effect = lower value): 0.978
normalized growth (locus YGL078C, strain dbp3, stronger effect = lower value): 0.96
normalized growth (locus YGL086W, strain mad1, stronger effect = lower value): 0.932
normalized growth (locus YGL167C, strain pmr1, stronger effect = lower value): 1.02
normalized growth (locus YGL173C, strain kem1, stronger effect = lower value): 0.967
normalized growth (locus YGL227W, strain vid30, stronger effect = lower value): 1
normalized growth (locus YGL240W, strain doc1, stronger effect = lower value): 0.967
normalized growth (locus YGL248W, strain PDE1, stronger effect = lower value): 0.985
normalized growth (locus YGL253W, strain hxk2, stronger effect = lower value): 1
normalized growth (locus YGR078C, strain PAC10, stronger effect = lower value): 0.969
normalized growth (locus YGR135W, strain pre9, stronger effect = lower value): 0.898
normalized growth (locus YGR229C, strain SMI1, stronger effect = lower value): 0.965
normalized growth (locus YGR252W, strain gcn5, stronger effect = lower value): 0.956
normalized growth (locus YHR013C, strain ard1, stronger effect = lower value): 1.1
normalized growth (locus YHR027C, strain rpn1, stronger effect = lower value): 0.998
normalized growth (locus YHR030C, strain SLT2, stronger effect = lower value): 0.983
normalized growth (locus YHR079C, strain IRE1 (second series), stronger effect = lower value): 0.942
normalized growth (locus YHR094C, strain hxt1, stronger effect = lower value): 0.966
normalized growth (locus YHR129C, strain ARP1, stronger effect = lower value): 0.966
normalized growth (locus YHR142W, strain chs7, stronger effect = lower value): 1.04
normalized growth (locus YHR200W, strain rpn10, stronger effect = lower value): 0.927
normalized growth (locus YIL066C, strain RNR3, stronger effect = lower value): 0.946
normalized growth (locus YIL073C, strain SPO22, stronger effect = lower value): 0.996
normalized growth (locus YIL125W, strain kgd1, stronger effect = lower value): 0.982
normalized growth (locus YIR030C, strain dcg1, stronger effect = lower value): 0.962
normalized growth (locus YJL092W, strain hpr5, stronger effect = lower value): 0.988
normalized growth (locus YJL095W, strain BCK1 (second series), stronger effect = lower value): 1.02
normalized growth (locus YJL095W, strain BCK1, stronger effect = lower value): 0.933
normalized growth (locus YJL115W, strain asf1, stronger effect = lower value): 1.03
normalized growth (locus YJL129C, strain trk1, stronger effect = lower value): 1.03
normalized growth (locus YJL134W, strain LCB3, stronger effect = lower value): 0.976
normalized growth (locus YJL154C, strain vps35, stronger effect = lower value): 1.02
normalized growth (locus YJL164C, strain tpk1, stronger effect = lower value): 1.01
normalized growth (locus YJL166W, strain qcr8, stronger effect = lower value): 0.99
normalized growth (locus YJL168C, strain set2, stronger effect = lower value): 0.961
normalized growth (locus YJL187C, strain SWE1 (second series), stronger effect = lower value): 0.952
normalized growth (locus YJL187C, strain SWE1, stronger effect = lower value): 1
